This passage reports Potency results from PubChem BioAssay (Tox21).

SMILES strings stand for the structures. Values without a mark were called inactive. Results filed as inconclusive are left out. Active and inactive are the calls of the source. Unless noted, calls come from the whole dose curve.

The nature of assay [1]: Nuclear factor erythroid 2-related factor 2/antioxidant responsive element (Nrf2/ARE) small molecule agonists: qHTS cell viability counter screen in human keratinocytes (AID 1919968; active = well fitted curve in the direction sought with a large enough effect in the repeat runs; an effect the other way counts as inactive or inconclusive; note: nearly all actives have a fitted effect of over 55% in size; note: potency is the fitted concentration of half-maximal effect). In short, it runs like this: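 After a 5 h attachment period, ARE-reporter keratinocytes were dosed with compounds in DMSO and then cultured 23 h at 37 C. Cell viability came from CellTiter-Fluor signal read after a further 1 h.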
On the technique in general: In qHTS, concentration-response curves come from the screen itself.

Assay [2] in a line: Nuclear factor erythroid 2-related factor 2/antioxidant responsive element (Nrf2/ARE) small molecule agonists: luciferase reporter gene qHTS assay in human keratinocytes (AID 1919969). Note: nearly all actives have a fitted effect of over 35% in size. Note: potency is the fitted concentration of half-maximal effect.
Assay [3] has as its target Gonadotropin-releasing hormone receptor (Homo sapiens) (UniProt P30968). Nature of the assay: Human gonadotropin-releasing hormone receptor (GnRHR) small molecule agonists, calcium flux assay in GnRHR-HEK293 cells (AID 1920063). Note: nearly all actives have a fitted effect of over 35% in size. The procedure, abridged: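 We seeded human GnRHR-expressing HEK293 cells for 18 hours, loaded them with calcium dye for an hour at 37 C, added test compounds, and recorded fluorescence intensity kinetically for three minutes.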
On the technique in general: A change in cytosolic calcium serves as a functional read-out for many receptors and channels.

The target of assay [4] is KiSS-1 receptor (Homo sapiens) (UniProt Q969F8). Nature of the assay: Human kisspeptin (KISS1R) small molecule agonists, calcium flux assay in KISS1R-HEK293 cells (AID 1920064; active = well fitted curve in the direction sought with a large enough effect in the repeat runs; an effect the other way counts as inactive or inconclusive). The procedure, abridged: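 Kinetic calcium assay, 1 s sampling over 3 min at Ex/Em 480/540, in HEK293 cells engineered with human KISS1R; compounds delivered in DMSO after 1 h dye loading.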
The nature of assay [5]: G protein-coupled receptor (GPCR) small molecule agonists, calcium flux assay: HEK293 wild type cell line counter screen (AID 1920065). The procedure, abridged: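 Calcium-sensitive dye, loaded 1 h at 37 C into cells cultured 18 h, reports compound-evoked calcium release as fluorescence (Ex/Em 480/540), measured over 3 min. Agonist mode; 15-point titrations, triplicate.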

Assay [6] can be described thus: p53 small molecule agonists, cell-based qHTS assay with human liver microsomes (AID 1963577). The procedure, abridged: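 p53RE-bla cells, 4,000/well, compound added after 5 h, with human liver microsomes 0.5 mg/mL and NADPH 0.5 mg/mL final; 16 h at 37 C, then LiveBLAzer 2 h RT, fluorescence.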
Assay [7] in a line: p53 small molecule agonists, cell-based qHTS assay with rat liver microsomes (AID 1963578). The procedure, abridged: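 p53RE-bla cells, 4,000/well, pre-incubated 5 h, then given compounds plus rat liver microsomes (0.5 mg/mL final) and NADPH (0.5 mg/mL final). Incubation 16 h at 37 C; beta-lactamase reporter read by LiveBLAzer fluorescence after 2 h at room temperature.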
Assay [8] in a line: p53 small molecule agonists, cell-based qHTS assay with human liver microsomes: qHTS cell viability counter screen (AID 1963579). Note: nearly all actives have a fitted effect of over 45% in size. Note: potency is the fitted concentration of half-maximal effect. The procedure, abridged: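 p53RE-bla cells, 4,000/well, dosed 5 hours after plating, with human liver microsomes (0.5 mg/mL final) plus NADPH (0.5 mg/mL final), 16 hours at 37 C. Viability read as CellTiter-Glo luminescence after 30 min at room temperature.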

Assay [9] in a line: p53 small molecule agonists, cell-based qHTS assay: qHTS cell viability counter screen (AID 1963581). Note: nearly all actives have a fitted effect of over 45% in size. The procedure, abridged: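 Following 5 h attachment, HCT-116 p53RE-bla cells took up compound for 16 h at 37 C; the reporter was read with B/G FRET substrate (2 h RT), and viability then via CellTiter-Glo ATP luminescence.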
A short description of assay [10]: p53 small molecule agonists, cell-based qHTS assay (AID 1963582; active = well fitted activation curve with a large enough effect in the signal ratio in the repeat runs, not every such curve was filed as active; the % refers to the signal ratio). In short, it runs like this: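 In this cell-based concentration-response screen, a p53 response element drives beta-lactamase; cells received DMSO-borne compounds after 5 h culture and were incubated a further 16 h before FRET substrate development.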
In assay [11] the target is 5-hydroxytryptamine receptor 2A (Homo sapiens) (UniProt P28223). Nature of the assay: 5-hydroxytryptamine receptor 2A (HTR2A) small molecule agonists, cell-based qHTS assay (AID 1963587). Note: nearly all actives have a fitted effect of over 30% in size. Note: potency is the fitted concentration of half-maximal effect. In short, it runs like this: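 CHO cells stably expressing human HTR2A, plated 18 h, loaded with calcium dye 1 h at 37 C. Agonist mode: compounds added and intracellular calcium fluorescence recorded kinetically for 2 min at 1 sec intervals.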

For assay [12], the target named is Muscarinic acetylcholine receptor M1 (Homo sapiens) (UniProt P11229). Nature of the assay: Cholinergic receptor muscarinic 1 (CHRM1) small molecule agonists, cell-based qHTS assay (AID 1963589). Note: nearly all actives have a fitted effect of over 35% in size. In short, it runs like this: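 Measures agonist-induced intracellular calcium rise. Stable human CHRM1 CHO line, 1 h dye load at 37 C, compounds from DMSO, kinetic fluorescence read.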

Assay [13] is described as follows: cAMP Responsive Elements (CRE) small molecule agonists, cell-based qHTS assay (AID 1963590). The procedure, abridged: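 A CRE-responsive beta-lactamase reporter in HEK 293T cells was used. Treatment ran 3 h at 37 C; detection used LiveBLAzer B/G FRET substrate for 2 h at room temperature.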
Assay [14] can be described thus: cAMP Responsive Elements (CRE) small molecule antagonists, cell-based qHTS assay (AID 1963591; active = well fitted inhibition curve with a large enough effect in the signal ratio in the repeat runs, not every such curve was filed as active; the % refers to the signal ratio). The procedure, abridged:
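HEK293T cells carrying a CRE-driven beta-lactamase reporter receive compound and NKH477 (0.25 uM final) for 3 h. Fluorescence from LiveBLAzer B/G FRET substrate is read after 2 h at room temperature.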

The target of assay [15] is Beta-2 adrenergic receptor (Homo sapiens) (UniProt P07550). Nature of the assay: Adrenergic beta2 receptor (ADRB2) small molecule antagonists, cell-based qHTS assay (AID 1963592). Note: nearly all actives have a fitted effect of over 50% in size. Note: potency is the fitted concentration of half-maximal effect. The procedure, abridged: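 Cells (CHO, stable ADRB2 overexpression) incubated 18-20hr at 37C; compounds added from DMSO; agonist mix (1nM isoproterenol, 100uM IBMX, 25uM Ro-20-1724) added; 0.5hr RT; d2-cAMP and anti-cAMP-cryptate added; 1hr RT; 665/615 nm read.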

Assay [16] has as its target D(2) dopamine receptor (Homo sapiens) (UniProt P14416). Nature of the assay: Dopamine D2 receptor (DRD2) small molecule agonists, cell-based qHTS assay (AID 1963594). Note: nearly all actives have a fitted effect of over 35% in size. In short, it runs like this:
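HEK293 cells stably expressing human DRD2, pre-treated with PDE inhibitor Ro20-1724 (0.1 mM final) and compound 10 min at room temperature, then stimulated with NKH477 (200nM […]) for 30 min. cAMP read by HTRF (665/620 nm).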

Assay [17] in a line: p53 small molecule agonists, cell-based qHTS assay with rat liver microsomes: qHTS cell viability counter screen (AID 1963580). Note: nearly all actives have a fitted effect of over 45% in size. In short, it runs like this:
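p53RE-bla HCT-116 cells were exposed 16 h at 37 C to compounds with rat liver microsomes (0.5 mg/mL) and NADPH (0.5 mg/mL). Viability was measured in the same wells as ATP content by CellTiter-Glo luminescence.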

Assay [18] concerns the target Muscarinic acetylcholine receptor M1 (Homo sapiens) (UniProt P11229). Nature of the assay: Cholinergic receptor muscarinic 1 (CHRM1) small molecule antagonists, cell-based qHTS assay (AID 1963588). Note: nearly all actives have a fitted effect of over 40% in size. The procedure, abridged: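 CHRM1-CHO calcium-flux assay, antagonist mode. Cells were seeded 18 h, dye-loaded 1 h at 37 C and given compound for 5 min at RT, then acetylcholine was added at 50nM. FDSS fluorescence was read 3 min; 15 concentrations, three runs.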

Assay [19] concerns the target D(2) dopamine receptor (Homo sapiens) (UniProt P14416). Nature of the assay: Dopamine D2 receptor (DRD2) small molecule antagonists, cell-based qHTS assay (AID 1963595; active = well fitted inhibition curve with a large enough effect in the signal ratio in the repeat runs, with a control signal flat; the % refers to the signal ratio). The procedure, abridged: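 HTRF cAMP read-out at 665 and 620 nm emission (340 nm excitation). Antagonist mode: compounds were tested against 12 nM quinpirole in DRD2-HEK293 cells, with 200 nM NKH477 raising cAMP and 0.1 mM Ro20-1724 blocking its breakdown.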

Assay [20] deals with 5-hydroxytryptamine receptor 2A (Homo sapiens) (UniProt P28223). Nature of the assay: 5-hydroxytryptamine receptor 2A (HTR2A) small molecule antagonists, cell-based qHTS assay (AID 1963586). Note: nearly all actives have a fitted effect of over 45% in size. Note: potency is the fitted concentration of half-maximal effect. The procedure, abridged:
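Antagonist-mode intracellular calcium assay: DOI (4 nM) added after 5 min compound pre-incubation at room temperature to dye-loaded HTR2A-CHO cells. Fluorescence followed for 3 min, sampled every second.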

Chain of Beta-2 adrenergic receptor (Homo sapiens) (P07550 whole entry, looked up): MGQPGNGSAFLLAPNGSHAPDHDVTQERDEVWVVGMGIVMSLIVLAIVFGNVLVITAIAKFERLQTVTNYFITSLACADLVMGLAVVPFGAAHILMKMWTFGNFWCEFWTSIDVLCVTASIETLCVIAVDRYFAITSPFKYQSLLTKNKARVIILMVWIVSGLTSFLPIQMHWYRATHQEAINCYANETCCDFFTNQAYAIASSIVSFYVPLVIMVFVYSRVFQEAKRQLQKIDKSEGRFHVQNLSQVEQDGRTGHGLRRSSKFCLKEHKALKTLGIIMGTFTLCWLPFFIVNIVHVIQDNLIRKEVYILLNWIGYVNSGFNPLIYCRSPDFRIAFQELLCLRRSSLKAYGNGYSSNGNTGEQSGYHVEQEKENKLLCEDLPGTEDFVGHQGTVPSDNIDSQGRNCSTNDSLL
Chain of 5-hydroxytryptamine receptor 2A (Homo sapiens) (P28223 whole entry, looked up): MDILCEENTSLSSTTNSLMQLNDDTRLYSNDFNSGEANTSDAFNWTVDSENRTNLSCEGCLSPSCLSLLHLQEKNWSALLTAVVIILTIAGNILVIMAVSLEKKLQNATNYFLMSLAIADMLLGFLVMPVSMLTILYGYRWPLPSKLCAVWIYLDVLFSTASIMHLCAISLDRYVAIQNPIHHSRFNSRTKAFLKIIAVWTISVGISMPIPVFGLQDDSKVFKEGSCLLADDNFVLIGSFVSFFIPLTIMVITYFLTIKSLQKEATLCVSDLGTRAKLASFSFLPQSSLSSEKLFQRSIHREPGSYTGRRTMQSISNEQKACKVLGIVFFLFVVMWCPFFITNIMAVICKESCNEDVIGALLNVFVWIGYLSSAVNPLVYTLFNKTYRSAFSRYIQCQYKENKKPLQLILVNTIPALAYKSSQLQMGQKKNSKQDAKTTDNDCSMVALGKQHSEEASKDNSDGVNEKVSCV
Chain of KiSS-1 receptor (Homo sapiens) (Q969F8 whole entry, looked up): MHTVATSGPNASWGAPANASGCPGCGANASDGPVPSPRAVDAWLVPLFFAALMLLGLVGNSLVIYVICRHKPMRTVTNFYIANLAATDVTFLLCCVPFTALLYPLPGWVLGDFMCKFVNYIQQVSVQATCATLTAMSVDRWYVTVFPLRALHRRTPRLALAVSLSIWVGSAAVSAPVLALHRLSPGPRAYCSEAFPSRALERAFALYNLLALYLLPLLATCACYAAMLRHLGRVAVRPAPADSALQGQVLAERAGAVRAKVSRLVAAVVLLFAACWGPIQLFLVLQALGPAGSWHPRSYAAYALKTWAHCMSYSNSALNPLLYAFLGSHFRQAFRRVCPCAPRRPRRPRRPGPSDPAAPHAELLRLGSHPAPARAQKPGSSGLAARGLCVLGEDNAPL
Chain of Muscarinic acetylcholine receptor M1 (Homo sapiens) (P11229 whole entry, looked up): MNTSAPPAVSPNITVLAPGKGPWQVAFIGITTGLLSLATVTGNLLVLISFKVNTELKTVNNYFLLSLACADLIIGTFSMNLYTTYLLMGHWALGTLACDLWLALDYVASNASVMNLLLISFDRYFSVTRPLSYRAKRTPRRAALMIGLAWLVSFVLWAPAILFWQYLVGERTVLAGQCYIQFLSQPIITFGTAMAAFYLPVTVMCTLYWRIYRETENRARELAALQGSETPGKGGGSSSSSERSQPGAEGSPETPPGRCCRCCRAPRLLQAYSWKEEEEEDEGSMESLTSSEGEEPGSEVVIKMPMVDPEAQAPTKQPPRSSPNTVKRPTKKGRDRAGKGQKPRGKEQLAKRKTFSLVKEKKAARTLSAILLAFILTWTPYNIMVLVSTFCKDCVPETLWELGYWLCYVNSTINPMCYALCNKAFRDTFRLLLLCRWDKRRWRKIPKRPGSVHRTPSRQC
Chain of Gonadotropin-releasing hormone receptor (Homo sapiens) (P30968 whole entry, looked up): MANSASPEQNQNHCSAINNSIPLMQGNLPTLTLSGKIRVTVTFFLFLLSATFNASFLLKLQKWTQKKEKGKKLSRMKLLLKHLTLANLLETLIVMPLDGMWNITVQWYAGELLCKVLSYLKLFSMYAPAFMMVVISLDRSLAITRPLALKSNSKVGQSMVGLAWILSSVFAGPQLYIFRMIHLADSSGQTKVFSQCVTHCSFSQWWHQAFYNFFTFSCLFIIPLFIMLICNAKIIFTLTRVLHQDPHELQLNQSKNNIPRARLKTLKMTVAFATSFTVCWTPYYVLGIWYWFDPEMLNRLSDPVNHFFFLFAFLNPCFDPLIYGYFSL
Chain of D(2) dopamine receptor (Homo sapiens) (P14416 whole entry, looked up): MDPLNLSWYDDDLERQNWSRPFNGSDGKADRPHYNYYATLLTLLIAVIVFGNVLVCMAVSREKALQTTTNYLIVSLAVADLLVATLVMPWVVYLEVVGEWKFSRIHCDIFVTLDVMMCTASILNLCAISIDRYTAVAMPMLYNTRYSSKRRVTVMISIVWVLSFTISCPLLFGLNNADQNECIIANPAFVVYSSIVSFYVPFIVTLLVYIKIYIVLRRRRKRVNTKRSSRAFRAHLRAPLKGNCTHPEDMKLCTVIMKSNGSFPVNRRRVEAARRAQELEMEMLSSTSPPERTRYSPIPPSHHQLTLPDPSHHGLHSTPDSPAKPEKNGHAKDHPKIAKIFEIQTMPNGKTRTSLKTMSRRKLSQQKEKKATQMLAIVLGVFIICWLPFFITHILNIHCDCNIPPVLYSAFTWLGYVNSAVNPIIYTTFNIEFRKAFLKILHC

With `CC(Cl)(Cl)[N+](=O)[O-]`, the Potency entry in assay [1], in assay [2], in assay [3], in assay [4], in [5] and in [6] was “inactive” throughout. The Potency entry in assay [7], in assay [8], in [9], in assay [10], in assay [11] and in assay [12] was “inactive” throughout. Moreover, the Potency entry in assay [13], in [14], in [15] and in [16] was “inactive” throughout.

With `NC(=O)C(Cl)Cl`, the Potency result in [1], in assay [2], in assay [3], in assay [4], in assay [5] and in assay [6] was “inactive” throughout. Moreover, the Potency result in assay [7], in assay [17], in [9], in assay [10], in assay [11] and in [18] was “inactive” each time. Moreover, the Potency result in [13], in [14], in [15], in assay [16] and in assay [19] was “inactive” throughout.

On to `C[N+](C)(C)CCOC(=O)C(O)(c1ccccc1)c1ccccc1`, for which the Potency result in assay [1], in assay [2], in assay [3], in [4], in [5] and in assay [6] was “inactive” throughout. In addition, the Potency result in [7], in assay [17], in assay [9], in [10], in assay [20] and in assay [11] was “inactive” in each case. In addition, the Potency result in assay [13], in assay [14], in [15], in assay [16] and in assay [19] was “inactive” in each case.

Regarding `CO/N=C(/C(=O)OC)c1ccccc1COc1ccccc1C`, the Potency entry in [1], in assay [2], in [3], in [4], in assay [5] and in assay [6] was “inactive” in each case. For the same compound, the Potency result in assay [7], in [8], in [17], in [20], in assay [18] and in assay [15] was “inactive” throughout. Moreover, the Potency result in assay [16] and in [19] was “inactive” throughout.

As to `CC1(C)[C@H](/C=C2\CCSC2=O)[C@@H]1C(=O)OCc1coc(Cc2ccccc2)c1`, the Potency result in assay [1], in assay [3], in [4], in assay [5], in assay [6] and in assay [7] was “inactive” each time. Besides, the Potency entry in [17], in [9], in assay [10], in assay [11], in [18] and in assay [12] was “inactive” in each case. Further, the Potency result in [15], in assay [16] and in assay [19] was “inactive” throughout. For the same compound, the Potency in assay [2] is 61.1 µM (active); in assay [20] it was 2.65 µM (active).

`CC/C(=N\OC/C=C/Cl)C1=C(O)CC(C2CCOCC2)CC1=O` (stereo not drawn): the Potency result in assay [1], in assay [2], in assay [3], in assay [4], in [5] and in [6] was “inactive” in each case. In addition, the Potency entry in assay [7], in [8], in assay [9], in [10], in [11] and in assay [18] was “inactive” throughout. The Potency entry in assay [12], in assay [15], in [16] and in [19] was “inactive” each time.

As to `CCN(C(C)=O)c1cccc(-c2ccnc3c(C#N)cnn23)c1`, the Potency entry in [1], in assay [2], in assay [3], in assay [4], in assay [5] and in [6] was “inactive” throughout. In addition, the Potency result in assay [7], in assay [17], in [9], in assay [10], in assay [13] and in [15] was “inactive” in each case. The Potency entry in assay [16] and in assay [19] was “inactive” throughout.

On to `CC(c1ccccc1)(c1ccc(O)cc1)c1ccc(O)cc1`, for which the Potency in assay [1] was 43.3 µM (active); in [8], 45.8 µM (active); in assay [11], 49 µM (active); in assay [15], 61.1 µM (active). Moreover, the Potency result in [2], in [3], in assay [4], in assay [5], in assay [6] and in assay [7] was “inactive” throughout. In addition, the Potency result in assay [9], in assay [20], in assay [18], in [12], in assay [14] and in [16] was “inactive” in each case. In addition, the Potency entry in assay [19] was “inactive”.
